FMDV antiviral: blocks foot and mouth disease virus; 1.2% of 410,000 active; FMDV antiviral cell-based qHTS; Potency, µM (doses to about 57.9 µM), usual class: inhibitors; AID 1159524; calls by dose curve; tested in HEK293T cells; note: read-out not given here; nearly all actives have a fitted effect of over 45% in size
HCMV inh: inhibitors of human cytomegalovirus | HFF cells, HCMV-luciferase reporter, 72 h; stronger effect = lower value | activity change, negative = inhibition, % at 57.5 µM | AID 1259415 | 4.5% of 410,000 active; in the data active = activity change below about -60%; inconclusive = no clear call, values can overlap the other calls; inactive = above about -39%
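Steps: HFFs plated, 16 h 37C; compounds added; HCMV-luciferase added to MOI 1 PFU/cell; 72 h 37C; OneGlo reagent, 5 min room temperature; luminescence read, normalized to controls.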
VACV Venus inh: inhibitors of vaccinia virus (Venus reporter); Vaccinia virus Venus reporter expression, fluorescence; 0.46% of 330,000 active; Potency, µM (highest dose often 36.5 µM), hits mostly inhibitors; calls by dose curve; tested in A549 cells; note: nearly all actives have a fitted effect of over 30% in size
Vaccinia mCherry: vaccinia inhibition (mCherry reporter). Vaccinia virus mCherry reporter infection, fluorescence. Potency, µM (highest dose often 36.5 µM), usual class: inhibitors. 0.63% of 310,000 active; calls by dose curve; tested in A549 cells; note: nearly all actives have a fitted effect of over 35% in size
HCV inhibitor: HCV inhibition; Huh7.5.1 HCVcc-Cre infection, luciferase reporter, 44 h; Potency, µM (doses to about 41.8 µM), hits mostly inhibitors; 3.4% of 340,000 active
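1,000 cells/well; 4 h culture; + compound; + HCVcc-Cre (~0.5 moi); 44 h; luciferase substrate, RT 15 min; read 15 sec.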
Giardia FBPA inh-1: blocks Giardia fructose-bisphosphate aldolase activity; purified Giardia FBPA; Potency, µM (highest dose often 59.6 µM), hits mostly inhibitors; 0.71% of 290,000 active; AID 2451; note: nearly all actives have a fitted effect of over 55% in size
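40 nM FBPA preincubated 10 min at RT with compound (up to 57.5 uM final), then substrate plus GAPDH/TPI/NAD/arsenate coupling and diaphorase/resazurin added. Fluorescence read after 20 min at RT, 525/598 nm.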
Giardia growth: inhibitors of Giardia lamblia growth; shares compounds with Giardia FBPA inh-1; Giardia lamblia trophozoite growth inhibition; Potency, µM (top dose mostly 57.5 µM), hits mostly inhibitors; 5% of 1,500 active; AID 2785;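 note: trophozoites exposed to compound for 48 h at 37 °C; nearly all actives have a fitted effect of over 70% in size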
Mammal cell tox: mammalian cytotoxicity of Giardia aldolase inhibitor hits; shares compounds with Giardia FBPA inh-1; mammalian cell viability counter-screen, qHTS; Potency, µM (doses to about 57.5 µM), most hits filed as inhibitors; 4% of 1,500 active;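 note: Chinese hamster ovary cells used as mammalian cytotoxicity surrogate; viability measured as cellular ATP by luminescence; compound exposure lasted 48 h before reading; nearly all actives have a fitted effect of over 60% in size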
Giardia FBPA inh-2: confirmation of Giardia fructose-bisphosphate aldolase inhibitors; shares compounds with Giardia FBPA inh-1; purified Giardia aldolase enzyme activity, qHTS; Potency, µM (titrated, usually from 57.5 µM), actives largely listed as inhibitors; 5% of 1,500 active; note: nearly all actives have a fitted effect of over 45% in size
Rabbit aldolase: rabbit FBP aldolase inhibition by Giardia aldolase hits. shares compounds with Giardia FBPA inh-1. Rabbit muscle FBPA enzyme inhibition, selectivity counter-screen. Potency, µM (doses to about 57.5 µM), hits mostly inhibitors. 4% of 1,500 active. AID 2794; note: nearly all actives have a fitted effect of over 60% in size
Target sequence (P00883 whole entry, looked up): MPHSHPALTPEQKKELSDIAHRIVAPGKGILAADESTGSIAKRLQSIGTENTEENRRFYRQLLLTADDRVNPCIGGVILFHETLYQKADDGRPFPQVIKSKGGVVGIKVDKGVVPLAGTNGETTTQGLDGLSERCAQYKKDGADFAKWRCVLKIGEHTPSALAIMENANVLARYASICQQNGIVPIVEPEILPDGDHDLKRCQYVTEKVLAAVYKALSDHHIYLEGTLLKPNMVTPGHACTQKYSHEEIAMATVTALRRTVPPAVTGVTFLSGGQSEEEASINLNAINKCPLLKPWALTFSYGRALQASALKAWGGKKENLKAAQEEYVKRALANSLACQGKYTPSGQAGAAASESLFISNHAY
GAPDH coupling: GAPDH inhibition flagged for Giardia aldolase hits; 6% of 1,500 active; shares compounds with Giardia FBPA inh-1; GAPDH coupling enzyme counterscreen, biochemical, qHTS; Potency, µM (titrated, usually from 57.5 µM), actives largely listed as inhibitors; note: nearly all actives have a fitted effect of over 55% in size
Large screens that a line does not name were inactive (follow-up assays come after a bar, where shown); [ ] = dose if it differs, or a comment. Compounds with a hit are over-represented: about 7.5% of the library has one in this group of screens. Unless noted, calls come from the whole dose curve; as a rule, active = well fitted curve in the direction sought with a large enough effect; inconclusive = small, poorly fitted or top-dose-only effect, or another doubt; inactive = no such curve, though single readings can be large; an effect the other way counts as inactive or inconclusive.

CCN(CC)C(=S)NC(=O)c1cc(OC)c(OC)c(OC)c1	Vaccinia mCherry inconclusive, HCV inhibitor inconclusive, Giardia FBPA inh-1 17.7µM | Giardia growth inactive | Mammal cell tox inactive | Giardia FBPA inh-2 inactive | Rabbit aldolase inactive | GAPDH coupling inactive
Cc1ccc(NC(=O)CN(C)C2CCCCC2)cc1Cl	HCMV inh inconclusive, Giardia FBPA inh-1 20µM | Giardia growth inactive | Mammal cell tox inactive | Giardia FBPA inh-2 inactive | Rabbit aldolase inactive | GAPDH coupling inactive
O=C(Nc1ccc(N2CCN(C(=O)c3ccco3)CC2)cc1)c1ccco1	none
COc1cccc(C(=O)NNS(=O)(=O)c2ccccc2)c1	none (no result: HCV inhibitor, Giardia FBPA inh-1)
O=[N+]([O-])c1cc(C(F)(F)F)cc([N+](=O)[O-])c1Sc1n[nH]c(C(F)(F)F)n1	FMDV antiviral 6.31µM, Giardia FBPA inh-1 17.7µM | Giardia growth inconclusive | Mammal cell tox inactive | Giardia FBPA inh-2 inactive | Rabbit aldolase inactive | GAPDH coupling inactive
Cc1ccc(C(=O)c2ccc(C)cc2)cc1	none
COc1cc2c(cc1OC)C1C(=O)c3c(O)cc4c(c3OC1CO2)C=CC(C)(C)O4 (centres undefined)	FMDV antiviral inconclusive, Vaccinia mCherry inconclusive (no result: HCMV inh, HCV inhibitor)
O=C(N/N=C/c1cccnc1)c1cc(O)c(O)c(O)c1	Giardia FBPA inh-1 10µM | Giardia growth inconclusive | Mammal cell tox inactive | Giardia FBPA inh-2 inactive | Rabbit aldolase inactive | GAPDH coupling inactive
COc1ccc(-n2c(C)cc(/C=N/Nc3nnc(C)n3N)c2C)cc1	VACV Venus inh inconclusive, Vaccinia mCherry 11.2µM, HCV inhibitor 11.2µM, Giardia FBPA inh-1 6.29µM | Giardia growth inactive[10.4 µM] | Mammal cell tox inactive | Giardia FBPA inh-2 20µM | Rabbit aldolase inconclusive | GAPDH coupling inconclusive
O=C(O)CCCCCN1C(=O)/C(=C\c2ccc(-c3ccc(Cl)cc3)o2)SC1=S	Giardia FBPA inh-1 15.8µM | Giardia growth inactive[10.4 µM] | Mammal cell tox inactive | Giardia FBPA inh-2 inactive | Rabbit aldolase inactive | GAPDH coupling inactive
CCc1ccccc1NS(=O)(=O)c1ccc2[nH]cc(C(=O)NCC3CCCO3)c(=O)c2c1 (centres undefined)	none
Cc1ccc(S(=O)(=O)N(C)C)cc1NC(=S)NC(C)CCC(C)C (centres undefined)	HCV inhibitor inconclusive
COc1ccc(CCC(=O)OCC(=O)Nc2ccccc2)cc1	none
O=c1nc(N/N=C/c2ccccn2)cn[nH]1	VACV Venus inh inconclusive, Vaccinia mCherry 3.98µM, HCV inhibitor inconclusive, Giardia FBPA inh-1 0.706µM | Giardia growth inactive | Mammal cell tox inconclusive | Giardia FBPA inh-2 inactive | Rabbit aldolase inactive | GAPDH coupling inactive
Cc1ccc(NC(=O)CN(C)CC(=O)Nc2cccc(F)c2)cc1S(=O)(=O)N1CCCCCC1	FMDV antiviral 25.1µM, HCMV inh -65.9, HCV inhibitor inconclusive, Giardia FBPA inh-1 15.8µM | Giardia growth inactive | Mammal cell tox inactive | Giardia FBPA inh-2 inactive | Rabbit aldolase inactive | GAPDH coupling inactive
CN1CCN(C(=S)c2ccc(N(C)C)cc2)CC1	HCMV inh -108.2, Giardia FBPA inh-1 15.8µM (no result: VACV Venus inh, Vaccinia mCherry) | Giardia growth inconclusive | Mammal cell tox inactive | Giardia FBPA inh-2 inactive | Rabbit aldolase inconclusive | GAPDH coupling inconclusive
Cc1ccc(C(=O)Nc2nc(C(C)(C)C)cs2)s1	VACV Venus inh inconclusive, HCV inhibitor inconclusive (no result: Vaccinia mCherry)
Cn1ncc(Br)c1C(=O)N/N=C/c1cccc(OC2CSC2)c1	Giardia FBPA inh-1 inconclusive | Giardia growth inactive | Mammal cell tox inactive | Giardia FBPA inh-2 31.6µM | Rabbit aldolase 35.5µM | GAPDH coupling 35.5µM
COc1ccc2nc(C)cc(Nc3ccc(C)cc3)c2c1	Vaccinia mCherry inconclusive, HCV inhibitor inconclusive
